Results reported in PubChem BioAssay (Tox21).
“And” between values parts separate entries of the source, which are not always exact repeats. Equal entries are not always repeated. Results filed as inconclusive are left out. A call without a number means that no potency is given here. The source holds several records for some structures; these can differ, active in one and inactive in another. The source made the active and inactive calls. Unless noted, calls follow the shape of the dose curve; as a rule, active = well fitted curve in the direction sought with a large enough effect in the repeat runs; inconclusive = weak or mixed curves; inactive = no such curve, though single readings can be large; an effect the other way counts as inactive or inconclusive.

Assays:
[1] = biological target: Thyrotropin-releasing hormone receptor (Homo sapiens) (UniProt P34981); test: qHTS assay to identify small molecule agonists of the thyrotropin-releasing hormone receptor (TRHR) signaling pathway (AID 1346891; calls by dose curve; also: potency is read from the fitted curve at half-maximal effect;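 as to activation: HEK293 cells expressing TRHR with calcium dye readout; series mostly up to about 58 µM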)
Chain of Thyrotropin-releasing hormone receptor (Homo sapiens) (P34981 whole entry, looked up): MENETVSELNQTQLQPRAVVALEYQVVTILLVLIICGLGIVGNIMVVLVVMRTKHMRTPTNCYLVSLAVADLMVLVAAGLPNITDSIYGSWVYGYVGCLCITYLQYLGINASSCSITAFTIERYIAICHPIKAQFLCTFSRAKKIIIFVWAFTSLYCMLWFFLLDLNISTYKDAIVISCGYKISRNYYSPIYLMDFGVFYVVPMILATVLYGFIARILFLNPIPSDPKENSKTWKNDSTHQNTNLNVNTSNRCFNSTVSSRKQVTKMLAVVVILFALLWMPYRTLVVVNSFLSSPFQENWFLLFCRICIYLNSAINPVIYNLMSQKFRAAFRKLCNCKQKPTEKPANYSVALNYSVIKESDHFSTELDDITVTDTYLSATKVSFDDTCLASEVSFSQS
Procedure, shortened: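 Kinetic fluorescence (3 min, 1 s intervals) reported intracellular calcium after compound transfer onto TRHR-Hek293 cells pre-loaded with dye for 2 h at 37 °C.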

[2] = Human pregnane X receptor (PXR) small molecule agonists, qHTS cell viability counter screen (AID 1346977); also: nearly all actives have a fitted effect of over 50% in size; also: potency is read from the fitted curve at half-maximal effect
Procedure, shortened: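 HepG2 cells stably carrying the PXR-Luc reporter are cultured with 5% charcoal-stripped FBS and treated with compounds for 24hr. CellTiter-Fluor is added at 23hr and fluorescence is read after 1hr.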

[3] = Caspase-3/7 induction in HepG2 cells by small molecules, qHTS assay (AID 1346978); also: nearly all actives have a fitted effect of over 15% in size; also: potency is read from the fitted curve at half-maximal effect
Procedure, shortened: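 Caspase-3/7 induction was measured by Caspase-Glo 3/7 luminescence (30 min, room temperature) after a 17 hr compound exposure of wild-type HepG2 cells seeded at 2,000 per well and pre-incubated 5 hr.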

[4] = Caspase-3/7 induction in CHO-K1 cells by small molecules, qHTS cell viability counter screen (AID 1346979); also: nearly all actives have a fitted effect of over 35% in size; also: potency is read from the fitted curve at half-maximal effect
Procedure, shortened: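 Seeding: 1,500 CHO-K1 cells/well. Rest: 5hr, 37C. Treatment: compounds in DMSO, 16hr. Read: CellTiter-Fluor, 1hr, fluorescence.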

[5] = Caspase-3/7 induction in CHO-K1 cells by small molecules, qHTS assay (AID 1346980); also: nearly all actives have a fitted effect of over 15% in size
Procedure, shortened: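 Luminescent Caspase-Glo 3/7 read (30min, room temperature) quantified apoptosis induction. Cells were wild-type CHO-K1, treated with compound for 17hr at 37 C and 5% CO2.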

[6] = Caspase-3/7 induction in HepG2 cells by small molecules, qHTS cell viability counter screen (AID 1346981); also: nearly all actives have a fitted effect of over 30% in size; also: potency is read from the fitted curve at half-maximal effect
Procedure, shortened: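 CellTiter-Fluor fluorescence measured viability in the same wells used for Caspase-Glo 3/7. HepG2 (wild type) at 2,000 cells/well were pre-incubated 5 hr, dosed, and given reagent at 16 hr, with 1 hr further at 37C.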

[7] = biological target: Nuclear receptor subfamily 1 group I member 2 (Homo sapiens) (UniProt O75469); test: Human pregnane X receptor (PXR) small molecule agonists, qHTS assay (AID 1346982); also: nearly all actives have a fitted effect of over 35% in size; also: potency is read from the fitted curve at half-maximal effect
Chain of Nuclear receptor subfamily 1 group I member 2 (Homo sapiens) (O75469 whole entry, looked up): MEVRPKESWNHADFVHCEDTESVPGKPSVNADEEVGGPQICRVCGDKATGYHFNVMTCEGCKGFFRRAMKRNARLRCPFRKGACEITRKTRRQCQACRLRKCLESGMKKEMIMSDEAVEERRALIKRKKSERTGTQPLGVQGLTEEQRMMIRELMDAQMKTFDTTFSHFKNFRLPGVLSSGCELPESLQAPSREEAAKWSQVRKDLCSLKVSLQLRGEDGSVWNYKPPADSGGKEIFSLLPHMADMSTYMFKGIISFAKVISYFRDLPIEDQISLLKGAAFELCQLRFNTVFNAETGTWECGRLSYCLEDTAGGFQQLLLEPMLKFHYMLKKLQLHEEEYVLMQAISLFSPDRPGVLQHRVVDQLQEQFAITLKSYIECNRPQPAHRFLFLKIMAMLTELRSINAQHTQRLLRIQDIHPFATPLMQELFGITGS
Procedure, shortened: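 Agonist mode: luminescence from ONE-Glo after 24 h compound exposure at 37C in HepG2 cells carrying hPXR-responsive CYP3A4 luciferase, plated in charcoal-stripped serum medium 5 h beforehand.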

[8] = biological target: Nuclear receptor subfamily 1 group I member 2 (Rattus norvegicus) (UniProt Q9R1A7); test: Rat pregnane X receptor (rPXR) activation by small molecules, qHTS assay (AID 1346983); settings: rPXR luciferase reporter cells, One-Glo luminescence, 24 h; max activation: stronger effect = higher value; also: nearly all actives have a fitted effect of over 20% in size; also: potency is read from the fitted curve at half-maximal effect
Chain of Nuclear receptor subfamily 1 group I member 2 (Rattus norvegicus) (Q9R1A7 whole entry, looked up): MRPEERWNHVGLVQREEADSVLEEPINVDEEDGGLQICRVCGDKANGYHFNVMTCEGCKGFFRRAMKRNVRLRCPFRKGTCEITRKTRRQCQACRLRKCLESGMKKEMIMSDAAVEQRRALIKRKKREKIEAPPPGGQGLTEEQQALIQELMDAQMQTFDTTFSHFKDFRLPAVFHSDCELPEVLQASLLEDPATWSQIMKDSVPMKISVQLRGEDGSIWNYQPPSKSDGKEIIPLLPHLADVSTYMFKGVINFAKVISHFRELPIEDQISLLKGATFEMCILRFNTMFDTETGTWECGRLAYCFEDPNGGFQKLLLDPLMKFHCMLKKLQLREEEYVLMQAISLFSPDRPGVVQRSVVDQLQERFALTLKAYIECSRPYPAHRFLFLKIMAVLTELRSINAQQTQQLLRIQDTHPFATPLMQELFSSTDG
Procedure, shortened: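 Luminescent readout (One-Glo luciferase, 30 min room temperature) followed 24 hr compound treatment at 37 C of rPXR cells plated 2,000 per well and preincubated 5hr; qHTS format with compounds delivered in DMSO.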

[9] = biological target: Nuclear receptor subfamily 1 group I member 2 (Homo sapiens) (UniProt O75469); test: Human pregnane X receptor (PXR) activation by small molecules, qHTS assay (AID 1346985); also: nearly all actives have a fitted effect of over 40% in size
Procedure, shortened: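 DPX-2 cells (HepG2 co-transfected with a PXR response element and a CYP3A4-promoter luciferase construct) were seeded at 2,000 per well, rested 5 hr at 37C, then exposed to DMSO-dissolved compounds for 24 hr. Activation was read as luciferase luminescence.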

[10] = biological target: Cytochrome P450 2D6 (Homo sapiens) (UniProt P10635); test: Cytochrome P450 Family 2 Subfamily D Member 6 (CYP2D6) small molecule antagonists: luciferase reporter qHTS assay (AID 1671196); also: nearly all actives have a fitted effect of over 50% in size; also: potency is read from the fitted curve at half-maximal effect
Chain of Cytochrome P450 2D6 (Homo sapiens) (P10635 whole entry, looked up): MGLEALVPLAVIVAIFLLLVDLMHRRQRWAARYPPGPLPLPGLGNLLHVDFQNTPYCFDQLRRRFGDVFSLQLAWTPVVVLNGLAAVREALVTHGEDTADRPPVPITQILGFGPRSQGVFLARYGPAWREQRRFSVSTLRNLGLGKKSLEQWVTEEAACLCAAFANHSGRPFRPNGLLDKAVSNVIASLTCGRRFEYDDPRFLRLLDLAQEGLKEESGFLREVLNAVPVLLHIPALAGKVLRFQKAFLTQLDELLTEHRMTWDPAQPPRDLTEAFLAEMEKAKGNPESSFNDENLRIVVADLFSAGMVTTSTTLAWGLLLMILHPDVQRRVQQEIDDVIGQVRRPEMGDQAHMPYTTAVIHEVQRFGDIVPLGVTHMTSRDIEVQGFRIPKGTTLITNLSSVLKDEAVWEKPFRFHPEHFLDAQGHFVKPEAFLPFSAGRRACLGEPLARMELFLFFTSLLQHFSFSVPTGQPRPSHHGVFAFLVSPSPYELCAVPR
Procedure, shortened: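 CYP2D6 activity was followed as luminescence from its luciferin product after a 1 h NADPH-driven reaction at room temperature. Enzyme-substrate mix and compound were pre-incubated for 10 min, and the signal was read 20 min after adding detection reagent.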

[11] = biological target: Cytochrome P450 2C19 (Homo sapiens) (UniProt P33261); test: Cytochrome P450 Family 2 Subfamily C Member 19 (CYP2C19) small molecule antagonists: luciferase reporter qHTS assay (AID 1671197); also: nearly all actives have a fitted effect of over 65% in size; also: potency is read from the fitted curve at half-maximal effect
Chain of Cytochrome P450 2C19 (Homo sapiens) (P33261 whole entry, looked up): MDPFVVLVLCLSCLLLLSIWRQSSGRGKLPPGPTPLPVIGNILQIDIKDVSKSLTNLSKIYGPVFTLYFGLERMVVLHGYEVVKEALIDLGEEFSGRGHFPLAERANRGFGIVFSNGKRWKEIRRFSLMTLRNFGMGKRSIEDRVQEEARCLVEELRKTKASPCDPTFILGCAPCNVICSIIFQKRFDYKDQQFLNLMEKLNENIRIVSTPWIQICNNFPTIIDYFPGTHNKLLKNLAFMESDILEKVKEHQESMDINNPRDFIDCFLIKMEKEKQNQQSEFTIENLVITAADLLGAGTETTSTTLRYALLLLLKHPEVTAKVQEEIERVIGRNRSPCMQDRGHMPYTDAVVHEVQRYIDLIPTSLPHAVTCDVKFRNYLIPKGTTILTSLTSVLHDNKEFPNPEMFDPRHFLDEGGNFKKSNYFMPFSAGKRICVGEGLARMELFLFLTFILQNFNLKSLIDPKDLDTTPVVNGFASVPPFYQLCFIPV
Procedure, shortened: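 First, compounds are pinned into enzyme-substrate mix and held 10 min at room temperature. Second, NADPH regeneration solution is added and plates incubate 1 h at 37C. Third, detection reagent is added and luminescence read after 20 min.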

[12] = biological target: Cytochrome P450 2C9 (Homo sapiens) (UniProt P11712); test: Cytochrome P450 Family 2 Subfamily C Member 9 (CYP2C9) small molecule antagonists: luciferase reporter qHTS assay (AID 1671198); also: nearly all actives have a fitted effect of over 50% in size; also: potency is read from the fitted curve at half-maximal effect
Chain of Cytochrome P450 2C9 (Homo sapiens) (P11712 whole entry, looked up): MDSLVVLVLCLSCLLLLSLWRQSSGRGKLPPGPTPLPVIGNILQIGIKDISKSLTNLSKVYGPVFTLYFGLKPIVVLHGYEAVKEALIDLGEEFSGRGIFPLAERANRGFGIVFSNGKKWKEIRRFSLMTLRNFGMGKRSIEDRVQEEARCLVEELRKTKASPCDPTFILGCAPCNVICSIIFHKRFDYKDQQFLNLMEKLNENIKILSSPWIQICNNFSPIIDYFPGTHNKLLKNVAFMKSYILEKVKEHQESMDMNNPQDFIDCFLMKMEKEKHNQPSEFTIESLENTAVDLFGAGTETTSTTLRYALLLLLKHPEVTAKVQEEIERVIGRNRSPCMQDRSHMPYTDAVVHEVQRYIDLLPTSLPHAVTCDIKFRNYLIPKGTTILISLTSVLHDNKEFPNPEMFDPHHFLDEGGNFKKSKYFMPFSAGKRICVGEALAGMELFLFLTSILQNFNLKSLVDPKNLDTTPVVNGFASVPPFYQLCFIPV
Procedure, shortened: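 Enzyme-substrate mix preincubated with compound 10 min at room temperature; reaction started with NADPH regeneration solution, 1 h 37C. Luminescent luciferin product read after 20 min detection reagent.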

[13] = biological target: Cytochrome P450 1A2 (Homo sapiens) (UniProt P05177); test: Cytochrome P450 Family 1 Subfamily A Member 2 (CYP1A2) small molecule antagonists: luciferase reporter qHTS assay (AID 1671199); also: nearly all actives have a fitted effect of over 50% in size; also: potency is read from the fitted curve at half-maximal effect
Chain of Cytochrome P450 1A2 (Homo sapiens) (P05177 whole entry, looked up): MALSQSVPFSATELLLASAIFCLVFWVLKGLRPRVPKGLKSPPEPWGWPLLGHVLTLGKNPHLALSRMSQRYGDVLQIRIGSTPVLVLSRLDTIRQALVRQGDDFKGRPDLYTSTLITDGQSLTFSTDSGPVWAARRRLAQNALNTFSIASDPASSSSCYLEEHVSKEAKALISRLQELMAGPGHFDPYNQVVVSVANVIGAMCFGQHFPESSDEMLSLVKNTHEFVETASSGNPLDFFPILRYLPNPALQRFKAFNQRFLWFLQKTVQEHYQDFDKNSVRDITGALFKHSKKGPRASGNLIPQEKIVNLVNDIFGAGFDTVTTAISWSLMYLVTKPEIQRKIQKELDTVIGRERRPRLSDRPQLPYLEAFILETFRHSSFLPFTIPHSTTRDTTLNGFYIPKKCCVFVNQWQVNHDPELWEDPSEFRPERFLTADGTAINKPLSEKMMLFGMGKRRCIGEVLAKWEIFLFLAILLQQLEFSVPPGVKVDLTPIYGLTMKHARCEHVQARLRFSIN
Procedure, shortened: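 Luminescence from luciferin formed by CYP1A2 from a proluciferin substrate, read 20 min after detection reagent. Compound was pre-incubated 10 min with enzyme-substrate, and reaction started with NADPH regeneration solution for 1 h at room temperature; furafylline control.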

[14] = biological target: Cytochrome P450 3A4 (Homo sapiens) (UniProt P08684); test: Cytochrome P450 Family 3 Subfamily A Member 4 (CYP3A4) small molecule antagonists: luciferase reporter qHTS assay (AID 1671201); also: nearly all actives have a fitted effect of over 50% in size; also: potency is read from the fitted curve at half-maximal effect
Chain of Cytochrome P450 3A4 (Homo sapiens) (P08684 whole entry, looked up): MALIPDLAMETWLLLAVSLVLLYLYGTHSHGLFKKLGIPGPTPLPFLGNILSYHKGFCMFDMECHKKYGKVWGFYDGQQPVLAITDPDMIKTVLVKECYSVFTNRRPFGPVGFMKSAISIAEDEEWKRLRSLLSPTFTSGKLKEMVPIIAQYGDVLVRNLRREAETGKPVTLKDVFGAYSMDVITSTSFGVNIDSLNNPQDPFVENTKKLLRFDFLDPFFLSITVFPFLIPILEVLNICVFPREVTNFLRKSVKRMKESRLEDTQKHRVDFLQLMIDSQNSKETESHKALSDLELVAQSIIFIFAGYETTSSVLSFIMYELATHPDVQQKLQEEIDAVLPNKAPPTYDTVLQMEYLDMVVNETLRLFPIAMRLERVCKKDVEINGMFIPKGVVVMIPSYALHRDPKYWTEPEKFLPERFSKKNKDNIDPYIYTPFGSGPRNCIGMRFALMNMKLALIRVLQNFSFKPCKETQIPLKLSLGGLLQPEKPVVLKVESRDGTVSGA
Procedure, shortened: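 Enzyme and proluciferin substrate are mixed with test chemicals for 10 min, then NADPH regeneration system drives turnover for 1 h at room temperature. A detection reagent halts the reaction; luminescence after 20 min gives relative activity.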

[15] = biological target: Voltage-gated inwardly rectifying potassium channel KCNH2 (Homo sapiens) (UniProt Q12809); test: Human Ether-a-go-go-Related Gene (hERG) channel small molecule antagonists: fluorescence cell-based qHTS assay (AID 1671200)
Chain of Voltage-gated inwardly rectifying potassium channel KCNH2 (Homo sapiens) (Q12809 whole entry, looked up): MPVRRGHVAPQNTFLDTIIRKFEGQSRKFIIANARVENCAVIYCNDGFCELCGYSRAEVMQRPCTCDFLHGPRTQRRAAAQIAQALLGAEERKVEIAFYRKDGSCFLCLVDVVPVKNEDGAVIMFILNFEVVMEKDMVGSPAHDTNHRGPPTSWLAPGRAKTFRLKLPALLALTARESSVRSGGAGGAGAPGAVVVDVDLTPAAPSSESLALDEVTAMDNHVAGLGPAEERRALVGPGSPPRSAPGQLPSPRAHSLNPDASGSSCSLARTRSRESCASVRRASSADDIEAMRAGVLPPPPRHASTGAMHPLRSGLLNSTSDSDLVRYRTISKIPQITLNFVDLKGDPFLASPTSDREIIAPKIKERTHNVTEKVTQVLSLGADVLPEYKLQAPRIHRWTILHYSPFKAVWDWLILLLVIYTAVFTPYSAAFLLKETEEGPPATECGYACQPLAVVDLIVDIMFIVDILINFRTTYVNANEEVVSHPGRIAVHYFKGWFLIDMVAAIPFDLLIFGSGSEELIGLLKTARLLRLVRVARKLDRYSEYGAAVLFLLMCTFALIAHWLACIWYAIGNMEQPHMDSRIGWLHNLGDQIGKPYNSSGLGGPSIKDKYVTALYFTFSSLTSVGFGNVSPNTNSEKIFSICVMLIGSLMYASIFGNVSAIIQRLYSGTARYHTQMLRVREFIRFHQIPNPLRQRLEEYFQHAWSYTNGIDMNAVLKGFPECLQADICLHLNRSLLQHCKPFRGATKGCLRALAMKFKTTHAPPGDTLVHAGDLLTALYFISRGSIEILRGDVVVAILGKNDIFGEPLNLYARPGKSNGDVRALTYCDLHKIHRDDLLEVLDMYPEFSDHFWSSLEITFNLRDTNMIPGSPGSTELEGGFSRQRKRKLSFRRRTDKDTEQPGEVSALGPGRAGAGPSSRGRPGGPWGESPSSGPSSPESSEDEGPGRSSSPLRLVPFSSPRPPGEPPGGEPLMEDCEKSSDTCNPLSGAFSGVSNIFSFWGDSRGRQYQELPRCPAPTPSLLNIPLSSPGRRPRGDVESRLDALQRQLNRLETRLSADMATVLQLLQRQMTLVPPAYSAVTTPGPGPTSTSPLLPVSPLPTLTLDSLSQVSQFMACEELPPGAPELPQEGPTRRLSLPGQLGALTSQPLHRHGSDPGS
Procedure, shortened: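 First, 1000 cells per well are seeded and cultured overnight at 37 C. Next, FluxOR II dye is loaded for 1 h at room temperature, protected from light. After 10 more minutes, stimulus is added and fluorescence is read.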

SMILES	Potency [1]	Potency [2]	Potency [3]	Potency [4]	outcome [5]	Potency [6]	Potency [7]	max activation [8]	Potency [9]	Potency [10]	Potency [11]	Potency [12]	Potency [13]	Potency [14]	Potency [15]	Potency [8]
NC(=O)c1ccc([N+](=O)[O-])cc1Cl	inactive	inactive	inactive	inactive	inactive	inactive	inactive	2.53% (inactive)	inactive	inactive	inactive	71 µM (active) and inactive	inactive	inactive		
CCCCCCCCCCCCCCCCCC(=O)OCC(O)CO (configuration not stated)	inactive	inactive	inactive	inactive	inactive	inactive	inactive	0.317% (inactive)	inactive	inactive	inactive	inactive	inactive	inactive	inactive	
Cc1cccc(Nc2cc(Cl)nc(SCC(=O)O)n2)c1C	inactive	inactive	inactive	inactive	inactive	inactive	61.1 µM (active) and inactive			inactive	inactive and 7.76 µM (active)	31.7 µM (active) and 29.2 µM (active) and 17.4 µM (active)	inactive	inactive	inactive	
NC(=O)N1c2ccccc2C=Cc2ccccc21	inactive	inactive	inactive	inactive	inactive	inactive	54.2 µM (active) and inactive			1.99 µM (active) and inactive	70.6 µM (active) and inactive	inactive	inactive	inactive	inactive	
C#C[C@]1(O)CC[C@H]2[C@@H]3CCc4cc(O)ccc4[C@H]3CC[C@@]21C	inactive	inactive	21.5 µM (active) and inactive	54.1 µM (active) and 54.5 µM (active)	inactive	inactive		10.3% (inactive)		inactive	7.05 µM (active) and 10 µM (active) and 13.8 µM (active)		inactive and 17.4 µM (active)		inactive	
CC(=O)c1ccc(S(=O)(=O)NC(=O)NC2CCCCC2)cc1	inactive	inactive	inactive	inactive	inactive	inactive	inactive			31.6 µM (active) and inactive	inactive	31.6 µM (active) and 31.7 µM (active) and 17.4 µM (active)	inactive	inactive		
CCOCCO	inactive	inactive	inactive	inactive	inactive	inactive	inactive			inactive	inactive	inactive	inactive	inactive	inactive	
OCCCc1ccccc1	inactive	inactive	inactive	inactive	inactive	inactive	inactive			inactive	31.7 µM (active) and inactive	inactive	35.6 µM (active)	inactive	inactive	
N[C@@H](Cc1c[nH]c2ccccc12)C(=O)O	inactive	inactive	inactive	inactive	inactive	inactive	inactive			35.6 µM (active) and inactive	31.8 µM (active) and inactive	71.1 µM (active)		inactive		
CN(C)C=O	inactive	inactive	inactive	inactive	inactive	inactive	inactive			inactive	inactive	inactive	inactive	inactive		
C=C(C)OC(C)=O	inactive	inactive	inactive	inactive	inactive	inactive	inactive			13 µM (active) and inactive	inactive	inactive	inactive	inactive	inactive	
CC1=C(/C=C/C(C)=C/C=C/C(C)=C/C(=O)O)C(C)(C)CCC1	inactive	inactive	inactive	68.5 µM (active) and inactive	inactive	inactive	54.5 µM (active) and 61.1 µM (active) and 33.5 µM (active)			inactive	20 µM (active) and 35.5 µM (active)	71.1 µM (active) and 39.9 µM (active) and 34.7 µM (active)	inactive	35.6 µM (active) and 28.2 µM (active)		
CO[C@H]1C=CO[C@@]2(C)Oc3c(C)c(O)c4c(O)c(c(/C=N/N5CCN(C)CC5)c(O)c4c3C2=O)NC(=O)/C(C)=C\C=C[C@H](C)[C@H](O)[C@@H](C)[C@@H](O)[C@@H](C)[C@H](OC(C)=O)[C@@H]1C	inactive	35.5 µM (active) and 19.6 µM (active) and 23.7 µM (active)	inactive	30.8 µM (active) and 34.8 µM (active) and 26.6 µM (active)	inactive	27.4 µM (active) and 34.8 µM (active) and 23.7 µM (active)		-4.8% (inactive)		inactive	35.8 µM (active) and 50.8 µM (active) and 9.77 µM (active)		inactive			
CCn1cc(C(=O)O)c(=O)c2ccc(C)nc21	inactive	inactive	inactive	inactive	inactive	inactive	inactive			inactive			inactive	inactive	inactive	
O=C(O)CCCCC1CCSS1 (configuration not stated)	inactive	inactive	inactive	inactive	inactive	inactive	inactive			inactive	49.6 µM (active) and inactive	inactive	inactive	inactive		
COCCOCCOC	inactive	inactive	inactive	inactive	inactive	inactive	61.3 µM (active) and inactive			inactive	inactive	inactive	inactive	inactive	inactive	
CC(=O)/C=C/C1=C(C)CCCC1(C)C	inactive	inactive	inactive	inactive	inactive	inactive	55.5 µM (active) and 17.2 µM (active) and 21.7 µM (active)			inactive	40.7 µM (active) and 39.9 µM (active) and 71 µM (active)		inactive	35.6 µM (active)		
COC(=O)C1CCC(C(=O)OC)CC1 (configuration not stated)	inactive	inactive	inactive	inactive	inactive	inactive	inactive			inactive	inactive	inactive	inactive	inactive		
CC(C)Cc1ccc(C(C)C(=O)O)cc1 (configuration not stated)	inactive	inactive	inactive	inactive	inactive	inactive	inactive			inactive	inactive		inactive	inactive	inactive	
Cc1cccc2ccccc12	inactive	inactive	inactive	inactive	inactive	inactive	inactive			inactive	inactive and 71 µM (active)	inactive	inactive	inactive		
COc1ccc(C(=O)c2ccccc2)c(O)c1	inactive	inactive	inactive	inactive	inactive	inactive	60.1 µM (active) and 54.5 µM (active)			44.1 µM (active)	5.55 µM (active) and 10 µM (active) and 4.9 µM (active)	39.3 µM (active) and 35.6 µM (active) and 24.5 µM (active)	19.7 µM (active) and 22.4 µM (active) and 12.9 µM (active)	inactive		
CCOC(=O)C(C)(C)Oc1ccc(Cl)cc1	inactive	inactive	inactive	inactive	inactive	inactive	inactive								inactive	
COc1cc(C=O)ccc1O	inactive	inactive	inactive	inactive	inactive	inactive	inactive			inactive	inactive	inactive	inactive	inactive		
Cc1cccc(C)c1O	inactive	inactive	inactive	inactive	inactive	inactive	inactive			inactive	72.1 µM (active) and inactive		36.1 µM (active)	inactive	inactive	
COC1=CC(=O)C[C@@H](C)[C@]12Oc1c(Cl)c(OC)cc(OC)c1C2=O	inactive	inactive	24.1 µM (active) and 61.1 µM (active)	inactive	inactive	inactive				inactive	70.4 µM (active) and inactive	44.8 µM (active) and inactive	inactive		inactive	28.2 µM (active)
NC(=O)OCC(COC(N)=O)c1ccccc1	inactive	inactive	inactive	inactive	inactive	inactive	inactive			inactive	inactive and 34.7 µM (active)	inactive	inactive	inactive		
O=C(O)CN(CC(=O)O)CC(=O)O	inactive	inactive	inactive	inactive	inactive	inactive	inactive			inactive	36.1 µM (active) and inactive	inactive	inactive	inactive		
CC(=O)CCC(C)C	inactive and 17.4 µM (active)	inactive	inactive	inactive	inactive	inactive	inactive			inactive	inactive	inactive		inactive		
COCC(C)N (configuration not stated)	inactive	inactive	inactive	inactive	inactive	inactive	inactive			inactive	inactive	inactive	44.8 µM (active)	inactive	inactive	
COc1ccccc1NC(=O)CC(C)=O	inactive	inactive	inactive	inactive	inactive	inactive	61.1 µM (active)			inactive	78.5 µM (active) and inactive	inactive	31.3 µM (active) and 35.6 µM (active)	63.3 µM (active)	inactive	
